Measured values reported in PubChem BioAssay AID1159580 (chemical genetic matrix, 2015).
Hit rate of the full screen: of about 5,500 compounds, about 2,000 (36%) were called active. Roughly 18% stayed inconclusive and do not appear here. Rule as the data show it: active = normalized growth mostly below about 0.91 (no sharp cut-off); inconclusive = no clear call, values can overlap the other calls; inactive = mostly above about 0.92. This is one part of the list.

Assay: chemical genetic growth profiling, strain panel (AID 1159580);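 also: tested at 20 µM; growth read once vehicle control cultures reached saturation at 30 °C; 1 = growth at the plate median or of vehicle wells; lower values mean less growth of the strain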
Details: growth OD

Measured: normalized growth

C=C1C2CC[C@H]3[C@]4(C)C[C@H](OC5OC(CO)C(OS(=O)(=O)O)C(OS(=O)(=O)O)C5OC(=O)CC(C)C)C[C@@H](C(=O)O)[C@H]4CC[C@]3(C2)[C@H]1O (some centres undefined)
inactive: S. cerevisiae deletion strains, locus YJR043C, strain POL32, active compounds read low 1 | S. cerevisiae deletion strains, locus YJR075W, strain HOC1, active compounds read low 1.01 | S. cerevisiae deletion strains, locus YKL009W, strain mrt4, active compounds read low 0.984 | S. cerevisiae deletion strains, locus YKL068W, active compounds read low 0.981 | S. cerevisiae deletion strains, locus YKL085W, strain MDH1 (second series), active compounds read low 0.97 | S. cerevisiae deletion strains, locus YKL085W, strain MDH1, active compounds read low 0.97 | S. cerevisiae deletion strains, locus YKL160W, strain elf1, active compounds read low 0.984 | S. cerevisiae deletion strains, locus YKL190W, strain CNB1, active compounds read low 1.01 | S. cerevisiae deletion strains, locus YKR001C, strain vps1, active compounds read low 0.976 | S. cerevisiae deletion strains, locus YKR026C, strain gcn3, active compounds read low 1.01 | S. cerevisiae deletion strains, locus YKR091W, strain srl3, active compounds read low 1.01 | S. cerevisiae deletion strains, locus YLL001W, strain dnm1, active compounds read low 1.03 | S. cerevisiae deletion strains, locus YLL026W, active compounds read low 1.01 | S. cerevisiae deletion strains, locus YLL041C, strain sdh2, active compounds read low 1.01 | S. cerevisiae deletion strains, locus YLR027C, strain aat2, active compounds read low 1.01 | S. cerevisiae deletion strains, locus YLR039C, strain RIC1, active compounds read low 0.99 | S. cerevisiae deletion strains, locus YLR058C, strain SHM2, active compounds read low 1.01 | S. cerevisiae deletion strains, locus YLR102C, strain apc9, active compounds read low 0.983 | S. cerevisiae deletion strains, locus YLR221C, strain rsa3, active compounds read low 0.995 | S. cerevisiae deletion strains, locus YLR258W, strain gsy2, active compounds read low 1.02 | S. cerevisiae deletion strains, locus YLR262C, strain YPT6 (second series), active compounds read low 1.01 | S. cerevisiae deletion strains, locus YLR262C, strain YPT6, active compounds read low 0.994 | S. cerevisiae deletion strains, locus YLR268W, strain sec22, active compounds read low 0.987 | S. cerevisiae deletion strains, locus YLR320W, strain mms22, active compounds read low 1.01 | S. cerevisiae deletion strains, locus YLR330W, strain CHS5, active compounds read low 1.01 | S. cerevisiae deletion strains, locus YLR342W, strain FKS1 (second series), active compounds read low 1.01 | S. cerevisiae deletion strains, locus YLR342W, strain FKS1, active compounds read low 1.01 | S. cerevisiae deletion strains, locus YLR357W, strain rsc2, active compounds read low 0.986 | S. cerevisiae deletion strains, locus YLR370C, strain arc18, active compounds read low 1 | S. cerevisiae deletion strains, locus YLR371W, strain rom2, active compounds read low 0.987 | S. cerevisiae deletion strains, locus YLR384C, strain iki3, active compounds read low 0.991 | S. cerevisiae deletion strains, locus YLR418C, strain cdc73, active compounds read low 1 | S. cerevisiae deletion strains, locus YML016C, strain PPZ1, active compounds read low 1.01 | S. cerevisiae deletion strains, locus YML032C, strain rad52, active compounds read low 0.984 | S. cerevisiae deletion strains, locus YML120C, strain ndi1, active compounds read low 1.01 | S. cerevisiae deletion strains, locus YML124C, strain tub3, active compounds read low 0.987 | S. cerevisiae deletion strains, locus YMR058W, strain fet3, active compounds read low 1.01 | S. cerevisiae deletion strains, locus YMR078C, strain ctf18, active compounds read low 0.982 | S. cerevisiae deletion strains, locus YMR125W, strain sto1, active compounds read low 1.02 | S. cerevisiae deletion strains, locus YMR129W, active compounds read low 0.992 | S. cerevisiae deletion strains, locus YMR205C, strain PFK2, active compounds read low 1.03 | S. cerevisiae deletion strains, locus YMR223W, strain ubp8, active compounds read low 0.977 | S. cerevisiae deletion strains, locus YMR231W, strain pep5, active compounds read low 1.01 | S. cerevisiae deletion strains, locus YMR263W, strain SAP30, active compounds read low 1.02 | S. cerevisiae deletion strains, locus YMR307W, strain GAS1, active compounds read low 1.05 | S. cerevisiae deletion strains, locus YNL067W, strain RPL9B, active compounds read low 1.02 | S. cerevisiae deletion strains, locus YNL071W, strain lat1, active compounds read low 1.01 | S. cerevisiae deletion strains, locus YNL128W, strain TEP1, active compounds read low 1.02 | S. cerevisiae deletion strains, locus YNL153C, strain GIM3, active compounds read low 1.03 | S. cerevisiae deletion strains, locus YNL209W, strain ssb2, active compounds read low 1 | S. cerevisiae deletion strains, locus YNL233W, strain BNI4, active compounds read low 1.02 | S. cerevisiae deletion strains, locus YNL248C, strain rpa49, active compounds read low 0.974 | S. cerevisiae deletion strains, locus YNL250W, strain rad50, active compounds read low 0.972 | S. cerevisiae deletion strains, locus YNL271C, strain bni1, active compounds read low 0.972 | S. cerevisiae deletion strains, locus YNL298W, strain CLA4, active compounds read low 0.977 | S. cerevisiae deletion strains, locus YNL307C, strain MCK1, active compounds read low 0.986 | S. cerevisiae deletion strains, locus YNL322C, strain KRE1 (second series), active compounds read low 1 | S. cerevisiae deletion strains, locus YNL322C, strain KRE1, active compounds read low 1.01 | S. cerevisiae deletion strains, locus YNR049C, strain mso1, active compounds read low 1.01 | S. cerevisiae deletion strains, locus YNR052C, strain pop2, active compounds read low 0.97 | S. cerevisiae deletion strains, locus YOL006C, strain TOP1, active compounds read low 1.07 | S. cerevisiae deletion strains, locus YOL012C, strain htz1 0.954 | S. cerevisiae deletion strains, locus YOL147C, strain pex11, active compounds read low 0.992 | S. cerevisiae deletion strains, locus YOR001W, strain rrp6, active compounds read low 0.992 | S. cerevisiae deletion strains, locus YOR061W, strain CKA2, active compounds read low 1.01 | S. cerevisiae deletion strains, locus YOR069W, strain VPS5, active compounds read low 1.01 | S. cerevisiae deletion strains, locus YOR070C, strain gyp1, active compounds read low 1 | S. cerevisiae deletion strains, locus YOR080W, strain dia2, active compounds read low 1.02 | S. cerevisiae deletion strains, locus YOR083W, strain WHI5, active compounds read low 0.976 | S. cerevisiae deletion strains, locus YOR106W, strain vam3, active compounds read low 0.991 | S. cerevisiae deletion strains, locus YOR136W, strain idh2, active compounds read low 0.988 | S. cerevisiae deletion strains, locus YOR144C, strain elg1, active compounds read low 0.99 | S. cerevisiae deletion strains, locus YOR184W, strain ser1, active compounds read low 0.958 | S. cerevisiae deletion strains, locus YOR265W, strain rbl2, active compounds read low 1.01 | S. cerevisiae deletion strains, locus YOR270C, strain vph1, active compounds read low 1.01 | S. cerevisiae deletion strains, locus YOR290C, strain snf2, active compounds read low 0.986 | S. cerevisiae deletion strains, locus YOR316C, strain cot1, active compounds read low 0.991 | S. cerevisiae deletion strains, locus YPL051W, strain arl3, active compounds read low 0.995 | S. cerevisiae deletion strains, locus YPL055C, strain LGE1, active compounds read low 1.05 | S. cerevisiae deletion strains, locus YPL078C, strain atp4, active compounds read low 0.993 | S. cerevisiae deletion strains, locus YPL106C, strain sse1, active compounds read low 1.01 | S. cerevisiae deletion strains, locus YPL240C, strain hsp82, active compounds read low 1.01 | S. cerevisiae deletion strains, locus YPL241C, strain CIN2, active compounds read low 1.02 | S. cerevisiae deletion strains, locus YPR119W, strain clb2, active compounds read low 0.986 | S. cerevisiae deletion strains, locus YPR141C, strain kar3, active compounds read low 0.969 | S. cerevisiae deletion strains, locus YPR163C, strain tif3, active compounds read low 0.992 | S. cerevisiae deletion strains, locus YPR167C, strain met16, active compounds read low 0.985 | S. cerevisiae deletion strains, strain wtn01, active compounds read low 0.98 | S. cerevisiae strains, strain wild type, active compounds read low 1.01
